Sampled rows, rich in hits. Any-hit rate of the full collection: about 17%.
TDP1 cell noCPT: qHTS for Inhibitors of human tyrosyl-DNA phosphodiesterase 1 (TDP1): qHTS in cells in absence of CPT; DT40 Tdp1-/- hTDP1 cells, no CPT, ATP luminescence, 48 h; Potency, µM (series often up to 46.2 µM), for inactives: at the highest dose activity change, negative = growth inhibition, most hits filed as inhibitors; actives 15% (n = 420,000); AID 686978, 2013; also: % is scaled to controls: 0 for no effect and ±100 for the full control effect; nearly all actives have a fitted effect of over 55% in size
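A cellular qHTS used chicken DT40 cells lacking endogenous Tdp1 but carrying stably transfected human TDP1. Compounds were applied without camptothecin, and cell growth kinetics were judged by ATP-dependent luminescence after ≥48 hr.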
ClpP mod: qHTS Assay for Activators of ClpP; actives 1.9% (n = 340,000); Potency, µM (titrated, usually from 57.5 µM), for inactives: top-dose activity change, negative = active; ATP-dependent Clp protease proteolytic subunit (Bacillus subtilis (strain 168)), P80244; purified B. subtilis ClpP, FRET peptide cleavage, 20 min; active = well fitted falling curve with a large enough effect; inconclusive = small, poorly fitted or top-dose-only effect; inactive = no such curve, though single readings can be large or run the other way; also: the source files actives as falling curves though it sought activators and does not explain the sign; nearly all actives have a fitted effect of over 65% in size
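Purified B. subtilis ClpP, 10 microg/mL final in Tris/HCl pH8 with KCl, BSA, glycerol and Tween-20, cleaved an Abz/nitrotyrosine-quenched decapeptide. Fluorescence (ex 320, em 430) was read at 0 and 20 min at room temperature. Delta was normalized to 5.8 microM ADEP and DMSO/no-enzyme controls.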
DT40 TDP1 CPT: qHTS for Inhibitors of human tyrosyl-DNA phosphodiesterase 1 (TDP1): qHTS in cells in presence of CPT; chicken DT40 Tdp1-/-;hTDP1 cells + 20 nM CPT, ATP luminescence, 48 h; Potency, µM (doses to about 46.2 µM), for the others: at the top dose activity change, negative = growth inhibition, usual class: inhibitors; actives 12% (n = 420,000); AID 686979, 2013; also: % is scaled to controls: 0 for no effect and ±100 for the full control effect; nearly all actives have a fitted effect of over 55% in size
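Cell growth measured by CellTiter-Glo luminescence after a minimum 48 h, 37 C compound exposure with 20 nM CPT in Tdp1-knockout DT40 cells stably expressing hTDP1, seeded 400/well; qHTS titration format.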
TDP1 block: qHTS Assay for Inhibitors of Tyrosyl-DNA Phosphodiesterase (TDP1). recombinant TDP1, AlphaScreen DNA substrate cleavage. Tyrosyl-DNA phosphodiesterase 1 (Homo sapiens), Q9NUW8. Potency, µM (series often up to 130 µM), for inactives: at the highest dose activity change, negative = inhibition, most hits filed as inhibitors. actives 0.28% (n = 350,000); also: % is scaled to controls: 0 for no effect and ±100 for the full control effect; nearly all actives have a fitted effect of over 40% in size
Target sequence (Q9NUW8 whole entry, looked up): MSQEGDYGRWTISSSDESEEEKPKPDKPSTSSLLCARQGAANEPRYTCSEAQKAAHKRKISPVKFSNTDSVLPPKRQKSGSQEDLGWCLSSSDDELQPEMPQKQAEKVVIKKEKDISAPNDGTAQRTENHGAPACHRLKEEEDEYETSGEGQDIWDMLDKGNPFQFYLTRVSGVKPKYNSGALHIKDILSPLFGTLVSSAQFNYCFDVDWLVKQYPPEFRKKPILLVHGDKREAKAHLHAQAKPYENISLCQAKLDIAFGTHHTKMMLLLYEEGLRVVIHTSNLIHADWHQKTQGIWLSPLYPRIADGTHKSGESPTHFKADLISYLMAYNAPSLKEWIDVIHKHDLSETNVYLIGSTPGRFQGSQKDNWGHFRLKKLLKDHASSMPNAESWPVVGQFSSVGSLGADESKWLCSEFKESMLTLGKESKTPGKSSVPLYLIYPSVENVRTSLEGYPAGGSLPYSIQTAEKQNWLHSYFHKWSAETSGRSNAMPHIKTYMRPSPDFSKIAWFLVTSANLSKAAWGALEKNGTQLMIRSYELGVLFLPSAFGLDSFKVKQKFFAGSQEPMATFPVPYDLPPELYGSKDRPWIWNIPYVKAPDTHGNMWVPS
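E. coli-derived human Tdp1, 1 nM final. Cpd preinc 15 min RT; substrate 15 nM final, 5 min RT; AS bead mix 10 ug/ml final, 10 min RT. Signal loss = tyrosine-FITC cleavage. No-enzyme wells = max signal.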
* = called active by the depositor; ? = inconclusive; . = not tested or not shown; [ ] = dose if it differs, or a comment. Unless noted, calls follow the shape of the dose curve; as a rule, active = well fitted curve in the direction sought with a large enough effect; inconclusive = small, poorly fitted or top-dose-only effect, or another doubt; inactive = no such curve, though single readings can be large; an effect the other way counts as inactive or inconclusive. Potency is read from the fitted curve at half-maximal effect.

SMILES | TDP1 cell noCPT | ClpP mod | DT40 TDP1 CPT | TDP1 block
CC(C)c1ccc(NC(=O)CN2C(=O)CSc3ccc(S(=O)(=O)N4CCCC4)cc32)cc1 | 16µM* | 0% | 16µM* | 3%
FC(F)(F)c1ccccc1Cc1c(-c2ccc(Cl)cc2)nc2c3ccccc3ccn12 | 26µM* | -19% | ? | .
CN(C)CCn1cnc2c(c1=N)C(c1ccccc1)c1ccc3ccccc3c1O2 (stereo not given) | ? | 1% | 18µM* | .
COc1ccc(S(=O)(=O)c2nnn(-c3ccc(C(C)C)cc3)c2C)cc1 | 15µM* | -1% | 15µM* | -8%
CC(Sc1ccc(S(=O)(=O)N2CCOCC2)cn1)C(=O)Nc1ccc(Cl)cc1Cl (stereo not given) | ? | 3% | ? | 0%[56.1 µM]
COc1cccc(C(=O)Nc2c(C(=O)c3ccc(F)cc3)oc3ccccc23)c1 | -6% | -9% | -14% | 0%
COc1ccc(-c2csc(NC(=S)NC(=O)c3ccco3)n2)cc1Br | 2.9µM* | 1% | 10µM* | 0%
COc1ccc(CN2CCC3(CC2)c2ccccc2[C@@H](NC(=O)c2ccco2)[C@@H]3OC)c(O)c1 | -15% | . | -8%[9.04 µM] | .
Cc1ccc(N2C(=O)C(CC(=O)Nc3ccc(F)cc3)N(Cc3ccc4c(c3)OCO4)C2=O)cc1 (stereo not given) | 16µM* | 1% | ? | 6%
CC(C)(C)C(=O)CC1(O)C(=O)N(Cc2ccccc2)c2ccccc21 (stereo not given) | -14% | -24% | 0% | -2%
C=CCOc1cccn2c(N(C=O)Cc3ccc(OC)cc3)c(CC)nc12 | 12µM* | 0% | 18µM* | .
O=C(CC[C@H]1O[C@@H](n2cnc3c(NC(=O)c4ccccc4)ncnc32)[C@H](O)[C@@H]1O)NCc1ccco1 | 1% | 0% | 10% | .
CC(C)c1ccc(NC(=S)Nc2ccc(OC(F)(F)F)cc2)cc1 | 23µM* | . | 18µM* | 8%
COC(=O)c1ccc([C@H]2Nc3ccc(S(=O)(=O)Nc4cccc(C)c4)cc3[C@H]3C=CC[C@H]32)cc1 | 1.2µM* | 1% | 1.8µM* | .
O=C(O)c1ccc(NS(=O)(=O)c2ccc3c(c2)C2C=CCC2C(c2ccccc2F)N3)cc1 (stereo not given) | -6% | . | 7% | .
Cn1c(N)c(S(=O)(=O)NCc2ccccc2Cl)c(=O)n(C)c1=O | -44% | . | 22% | 11%
COc1ccc(Nc2nnc(-c3ccc(C)c(S(N)(=O)=O)c3)c3ccccc23)cc1 | 18µM* | 1% | 18µM* | 1%[12.3 µM]
CS(=O)(=O)Nc1ccc(-c2cc(/C=C3\SC(N)=NC3=O)c[nH]c2=O)cc1 | -10% | -1% | -13% | .
Cc1cccc(C(C)C)c1NC(=O)CN1C(=O)NC2(CCc3ccccc32)C1=O (stereo not given) | -21% | 1% | -15% | -13%
COc1ccc(S(=O)(=O)NCc2cc(-c3ccccc3Cl)no2)cc1 | 1% | . | 16% | 9%
COc1ccc(CCNC(=O)C(=O)Nc2ccc(C)cc2)cc1OC | . | 0% | . | -5%
C#CCOc1ccc(Cl)cc1/C=C1/C(=O)ON=C1C | ? | . | 23µM* | .
COc1ccc(NC(=O)COC(=O)CNS(=O)(=O)/C=C/c2ccccc2)cc1OC | ? | -1% | 0% | 2%
C/C(N)=C(/C#N)C(=O)CSc1nc2ccccc2c(=O)n1-c1ccc(C)c(Cl)c1 | ? | 1% | -1% | 3%
COc1cc(C)ccc1OCC(=O)NC1CCCCCC1 | ? | 1% | 0% | 0%
O=C(CN1CCOCC1)NNC(=O)c1ccc([N+](=O)[O-])cc1 | -5% | 2% | 3% | 4%
COc1ccccc1NS(=O)(=O)c1cc(NC(C)=O)ccc1N1CCCCC1 | -6% | . | -19% | 3%
CCN(CC)S(=O)(=O)c1cc(C(=O)OCC(=O)Nc2ccc(-c3nc4ccc(C)cc4s3)cc2)ccc1F | ? | 18µM* | ? | -3%
Cc1csc(NC(=O)CSc2nc3[nH]c(=O)cc(O)c3s2)n1 | 15µM* | . | 21µM* | .
Cc1sc2nc(CSc3ccccc3)nc(N3CCN(C)CC3)c2c1C | 16µM* | -2% | ? | 5%

Bioassay records from PubChem.
